Assay outcomes as filed in PubChem BioAssay.
Only some compounds are listed: those with a hit (about 28% of all), similar ones and a draw of the others.
PLK1 kinase inh – blocks human PLK1 kinase activity. recombinant PLK1 kinase, TR-FRET peptide phosphorylation. P53350. 97,000 compounds, 0.53% hits. inhibition, % at 10 µM. AID 619;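 active = inhibition of 50% or more in the single-concentration screen; inactive = inhibition below 50%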;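 also: 0% = DMSO max control and 100% = H-89 dihydrochloride min control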
Target sequence (P53350 whole entry, looked up): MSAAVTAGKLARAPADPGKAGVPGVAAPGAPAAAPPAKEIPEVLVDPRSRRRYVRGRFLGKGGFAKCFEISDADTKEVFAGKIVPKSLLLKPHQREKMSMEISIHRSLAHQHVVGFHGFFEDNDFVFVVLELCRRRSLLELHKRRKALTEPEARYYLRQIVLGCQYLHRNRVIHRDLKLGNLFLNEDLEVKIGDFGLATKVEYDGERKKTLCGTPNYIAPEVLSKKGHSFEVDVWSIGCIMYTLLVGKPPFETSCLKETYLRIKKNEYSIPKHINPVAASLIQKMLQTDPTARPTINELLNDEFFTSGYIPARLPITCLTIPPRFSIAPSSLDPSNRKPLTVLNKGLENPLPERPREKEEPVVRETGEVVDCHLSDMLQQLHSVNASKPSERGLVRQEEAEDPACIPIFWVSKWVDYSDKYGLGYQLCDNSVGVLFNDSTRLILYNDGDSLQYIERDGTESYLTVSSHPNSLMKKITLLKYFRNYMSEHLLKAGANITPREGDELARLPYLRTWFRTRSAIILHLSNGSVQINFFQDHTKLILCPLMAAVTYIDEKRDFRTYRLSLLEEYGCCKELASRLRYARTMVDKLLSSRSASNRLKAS
Plk1 PBD FP – inhibitors of human Plk1 polo box domain binding. P53350. 97,000 compounds, 0.13% hits. Plk1 PBD phosphopeptide binding, fluorescence polarization. inhibition, %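 (tested at about 20 µM)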; in the data active = inhibition above about 34%, passing the limit was not always enough
CYP2C19 inhib – blocks human cytochrome P450 2C19 | P33261 | CYP2C19 Supersomes, luciferin-H EGE luminescence, 30 min | inhibition, % at 5 µM | 96,000 compounds, 21% hits;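 active = CYP2C19 inhibition above a set limit at 5 µM in the primary screen, cut at about 50% in these data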;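 also: plate controls were negative control wells for no effect and 2.5 mM tranylcypromine positive control for full effect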
CYP2C19 activ – cytochrome P450 2C19 (human) activation | P33261 | recombinant CYP2C19, luciferin-H EGE luminescence; hits give high values; 0 = fully inhibited enzyme, 1 = untreated enzyme | activation factor at 5 µM | 96,000 tested, under 10 active | AID 1025;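 active = activation factor of at least 2 at 5 µM in the primary screen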;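 also: 0 = wells with 2.5 mM tranylcypromine and 1 = vehicle-only wells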
CYP2C9 inhib – blocks human cytochrome P450 2C9; 96,000 compounds, 20% hits; CYP2C9 Supersomes, luciferin-H conversion, luminescence; inhibition, % at 5 µM; AID 777;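 active = blocking of liver enzyme CYP2C9 beyond about 50% at 5 µM, limit read from the data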
CYP2C9 activ – activators of human CYP2C9; recombinant CYP2C9, luciferin-H conversion, luminescence; hits give high values; factor 1 = untreated enzyme, 0 = blocked; activation factor at 5 µM; 96,000 compounds, 1.4% hits; P11712;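 active = activation factor of 2 or more for CYP2C9 at a 5 µM dose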;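 also: 0 = sulfaphenazole-blocked wells and 1 = vehicle-only wells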
* hit, by the source's call.

For c1ccc(OCc2nn3c(-c4ccco4)nnc3s2)cc1 the results were PLK1 kinase inh -5, Plk1 PBD FP 8, CYP2C19 inhib 67*, CYP2C19 activ 0.3, CYP2C9 inhib 49 and CYP2C9 activ 0.5.
For COc1ccc(Cl)cc1NS(=O)(=O)c1cc(Cl)ccc1OC the results were PLK1 kinase inh -4, Plk1 PBD FP -15, CYP2C19 inhib -6, CYP2C19 activ 1.1, CYP2C9 inhib 11 and CYP2C9 activ 0.9.
Screening O=C(CCCOc1ccccc1)N1CCN(c2ccccn2)CC1 returned PLK1 kinase inh -1, Plk1 PBD FP -12, CYP2C19 inhib 80*, CYP2C19 activ 0.2, CYP2C9 inhib 69* and CYP2C9 activ 0.3.
For CCOc1ccc(Nc2nc3c(c(=O)[nH]2)CCCC3)cc1 the results were PLK1 kinase inh -7, Plk1 PBD FP -4, CYP2C19 inhib -11, CYP2C19 activ 1.1, CYP2C9 inhib -8 and CYP2C9 activ 1.1.
For O=C(Cn1ncc2c1-c1ccccc1OC2)Nc1ccc(S(=O)(=O)N2CCCCC2)cc1 the results were PLK1 kinase inh 0, Plk1 PBD FP -8, CYP2C19 inhib 17, CYP2C19 activ 0.8, CYP2C9 inhib 68* and CYP2C9 activ 0.3.
CCN(c1ccccc1)S(=O)(=O)c1ccc(OCc2c(C)noc2C)cc1 was read as PLK1 kinase inh -16, Plk1 PBD FP 8, CYP2C19 inhib 72*, CYP2C19 activ 0.3, CYP2C9 inhib 86* and CYP2C9 activ 0.1.
Screening CCC(NS(=O)(=O)c1ccc(C)cc1)C(=O)Nc1ccc(NC(C)=O)cc1 (stereo not given) returned PLK1 kinase inh -6, Plk1 PBD FP 14, CYP2C19 inhib 70*, CYP2C19 activ 0.3, CYP2C9 inhib 46 and CYP2C9 activ 0.5.
For CCOc1cc(S(=O)(=O)N(Cc2ccccc2)Cc2ccccc2)c(OCC)cc1-n1cnnn1 the results were PLK1 kinase inh -2, Plk1 PBD FP 8, CYP2C19 inhib 24, CYP2C19 activ 0.8, CYP2C9 inhib 41 and CYP2C9 activ 0.6.
`CNc1sc(C(=O)c2cccs2)c(N)c1-c1nc2ccccc2s1` gave CYP2C19 inhib 29, CYP2C19 activ 0.7, CYP2C9 inhib 67* and CYP2C9 activ 0.3.
For CCCCSc1nc(C)cc(C)c1S(=O)(=O)c1ccccc1C the results were PLK1 kinase inh -13, Plk1 PBD FP 25, CYP2C19 inhib 75*, CYP2C19 activ 0.3, CYP2C9 inhib 39 and CYP2C9 activ 0.6.
For Cc1onc(-c2ccccc2)c1C(=O)N1CCCN(C(=O)c2c(-c3ccccc3)noc2C)CC1 the results were PLK1 kinase inh 1, Plk1 PBD FP 16, CYP2C19 inhib 7, CYP2C19 activ 0.9, CYP2C9 inhib 12 and CYP2C9 activ 0.9.
For CSc1n[nH]c(NCc2cccs2)n1 the results were PLK1 kinase inh -8, Plk1 PBD FP -9, CYP2C19 inhib -9, CYP2C19 activ 1.1, CYP2C9 inhib -8 and CYP2C9 activ 1.1.
Screening O=C(NCc1ccc2c(c1)OCO2)c1cc2ncc(Br)cn2n1 returned PLK1 kinase inh -7, Plk1 PBD FP 19, CYP2C19 inhib 11, CYP2C19 activ 0.9, CYP2C9 inhib 21 and CYP2C9 activ 0.8.
`CN(C)c1cccc2c(S(=O)(=O)Nc3ccccn3)cccc12` gave PLK1 kinase inh -2, Plk1 PBD FP -28, CYP2C19 inhib 92*, CYP2C19 activ 0.1, CYP2C9 inhib -13 and CYP2C9 activ 1.1.
`CC(=O)OCc1c(C(F)(F)F)nn(C)c1Oc1ccccc1` gave PLK1 kinase inh -6, Plk1 PBD FP -15, CYP2C19 inhib 92*, CYP2C19 activ 0.1, CYP2C9 inhib 22 and CYP2C9 activ 0.8.
Screening O=C(Nc1ccc2c(c1)C(=O)N(c1ccccc1)C2=O)C1CCCO1 (stereo not given) returned PLK1 kinase inh -10 and Plk1 PBD FP 18.
Screening O=C(CCNc1ccc(Cl)c(C(F)(F)F)c1)c1ccco1 returned PLK1 kinase inh -10, Plk1 PBD FP -26, CYP2C19 inhib 76*, CYP2C19 activ 0.2, CYP2C9 inhib 46 and CYP2C9 activ 0.5.
Screening c1cncc(-c2nnc(SCc3nc4ccccc4[nH]3)o2)c1 returned PLK1 kinase inh -12, Plk1 PBD FP -26, CYP2C19 inhib 70*, CYP2C19 activ 0.3, CYP2C9 inhib 39 and CYP2C9 activ 0.6.
For CC1CC(C)CN(S(=O)(=O)c2cccc3cccnc23)C1 (stereo not given) the results were PLK1 kinase inh -13, Plk1 PBD FP -17, CYP2C19 inhib 68*, CYP2C19 activ 0.3, CYP2C9 inhib -155 and CYP2C9 activ 2.5*.
